Records with an inconclusive call do not appear. A number with no mark means an inactive call. Calls of active or inactive are those of the source. Calls follow the shape of the dose curve; as a rule, active = well fitted cell-killing curve with a large enough effect; inconclusive = small, poorly fitted or top-dose-only effect, or effect the other way; inactive = no such curve, though single readings can be large or run the other way.
Experiments:
[1] = Quantitative High-Throughput drug screen in 47 multiple myeloma cell lines against the NCATS MIPE library collection: KMS28PE_JCRB cell viability assay (AID 1918983); also: nearly all actives have a fitted effect of over 35% in size
In short: (§1)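 Myeloma cells (500/well) treated with MIPE 4.0 compounds for 48 h at 37 °C, 5% CO2. Viability read as ATP via CellTiter-Glo luminescence after 5 min at RT; DMSO-only wells = 100%, media-only = 0% viability.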

[2] = Quantitative High-Throughput drug screen in 47 multiple myeloma cell lines against the NCATS MIPE library collection: KMS34_JCRB cell viability assay (AID 1918985); also: nearly all actives have a fitted effect of over 40% in size
In short: as §1

[3] = Quantitative High-Throughput drug screen in 47 multiple myeloma cell lines against the NCATS MIPE library collection: OCIMY5_PLB cell viability assay (AID 1918988); also: nearly all actives have a fitted effect of over 65% in size
In short: as §1

[4] = Quantitative High-Throughput drug screen in 47 multiple myeloma cell lines against the NCATS MIPE library collection: OPM1_PLB cell viability assay (AID 1918989); also: nearly all actives have a fitted effect of over 40% in size
In short: as §1

[5] = Quantitative High-Throughput drug screen in 47 multiple myeloma cell lines against the NCATS MIPE library collection: XG6_PLB cell viability assay (AID 1919865); also: nearly all actives have a fitted effect of over 40% in size
In short: as §1

[6] = Quantitative High-Throughput drug screen in 47 multiple myeloma cell lines against the NCATS MIPE library collection: XG1_PLB cell viability assay (AID 1919866); also: nearly all actives have a fitted effect of over 35% in size
In short: as §1

[7] = Quantitative High-Throughput drug screen in 47 multiple myeloma cell lines against the NCATS MIPE library collection: VP6_DJ cell viability assay (AID 1919867); also: nearly all actives have a fitted effect of over 40% in size
In short: as §1

[8] = Quantitative High-Throughput drug screen in 47 multiple myeloma cell lines against the NCATS MIPE library collection: UTMC2_PLB cell viability assay (AID 1919868); details: CellTiter-Glo ATP luminescence, 48 h; viability (% of DMSO control): at 45.8 µM (top of the series); also: nearly all actives have a fitted effect of over 55% in size
In short: as §1

[9] = Quantitative High-Throughput drug screen in 47 multiple myeloma cell lines against the NCATS MIPE library collection: PE2_PLB cell viability assay (AID 1919869); also: nearly all actives have a fitted effect of over 35% in size
In short: as §1

[10] = Quantitative High-Throughput drug screen in 47 multiple myeloma cell lines against the NCATS MIPE library collection: PCM6_Riken cell viability assay (AID 1919870); also: nearly all actives have a fitted effect of over 30% in size
In short: as §1

[11] = Quantitative High-Throughput drug screen in 47 multiple myeloma cell lines against the NCATS MIPE library collection: OPM2_DSMZ cell viability assay (AID 1919872); also: nearly all actives have a fitted effect of over 30% in size
In short: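 Myeloma cell lines, 500 cells per well, exposed to MIPE 4.0 library compounds for 48 h at 37C, 5% CO2. Viability from ATP by CellTiter-Glo luminescence; normalised to DMSO (100%) and media-only (0%) wells.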

[12] = Quantitative High-Throughput drug screen in 47 multiple myeloma cell lines against the NCATS MIPE library collection: KMS11_JCRBsus cell viability assay (AID 1919873); also: nearly all actives have a fitted effect of over 50% in size
In short: as §1

[13] = Quantitative High-Throughput drug screen in 47 multiple myeloma cell lines against the NCATS MIPE library collection: KMS28BM_JCRB cell viability assay (AID 1919874); also: nearly all actives have a fitted effect of over 35% in size
In short: as §1

[14] = Quantitative High-Throughput drug screen in 47 multiple myeloma cell lines against the NCATS MIPE library collection: OCIMY7_PLB cell viability assay (AID 1918987); details: OCI-MY7 myeloma viability, CellTiter-Glo ATP, 48 h; viability (% of DMSO): at 45.8 µM (top of the series); also: nearly all actives have a fitted effect of over 65% in size
In short: as §1

[15] = Quantitative High-Throughput drug screen in 47 multiple myeloma cell lines against the NCATS MIPE library collection: SKMM1_PLB cell viability assay (AID 1919863); details: SKMM1 myeloma viability, CellTiter-Glo ATP, 48 h; viability: active compounds read low; also: nearly all actives have a fitted effect of over 35% in size
In short: as §1

[16] = Quantitative High-Throughput drug screen in 47 multiple myeloma cell lines against the NCATS MIPE library collection: U266_ATCC cell viability assay (AID 1919864); also: nearly all actives have a fitted effect of over 35% in size
In short: as §1

[17] = Quantitative High-Throughput drug screen in 47 multiple myeloma cell lines against the NCATS MIPE library collection: RPMI8226_ATCC cell viability assay (AID 1919871); also: nearly all actives have a fitted effect of over 30% in size
In short: as §1
Potency is read from the fitted curve at half-maximal effect.

Row | Compound | Potency [1] | Potency [2] | Potency [3] | Potency [4] | Potency [5] | Potency [6] | Potency [7] | Potency [8] | Potency [9] | Potency [10] | Potency [11] | Potency [12] | Potency [13] | Potency [14] | Potency [15] | Potency [16] | Potency [17] | viability [15] [%]
1 | C[C@@H]1[C@H](C)CC[C@]2(C(=O)O)CC[C@]3(C)C(=CC[C@@H]4[C@@]5(C)C[C@@H](O)[C@H](O)[C@@](C)(CO)[C@H]5CC[C@]43C)[C@@H]12 | inactive | inactive | inactive | inactive | inactive | inactive | inactive | inactive | inactive | inactive | inactive | inactive | inactive | – | – | – | – | –
2 | CN1CCc2c(c3ccccc3n2Cc2ccc(C(=O)NO)cc2)C1 | 18.7 µM (active) | 16.6 µM (active) | 18.7 µM (active) | 16.6 µM (active) | 8.33 µM (active) | 11.8 µM (active) | 9.35 µM (active) | 2.64 µM (active) | 23.5 µM (active) | 16.6 µM (active) | – | 20.9 µM (active) | – | 9.35 µM (active) | – | – | – | –
3 | Oc1ccc([C@@H]2Oc3ccc(O)cc3[C@@H]3CCC[C@@H]32)cc1 | 23.5 µM (active) | 23.5 µM (active) | – | 16.6 µM (active) | – | – | – | – | – | – | 33.2 µM (active) | 7.43 µM (active) | 14.8 µM (active) | 1.18 µM (active) | 10.5 µM (active) | – | – | –
4 | CC(=O)OC[C@@H]1O[C@@H](n2ccc(=O)[nH]c2=O)[C@H](OC(C)=O)[C@H]1OC(C)=O | inactive | inactive | inactive | inactive | inactive | – | – | inactive | inactive | inactive | inactive | inactive | inactive | – | – | inactive | inactive | –
5 | C[C@@H](Oc1ccc2[nH]nc(C=Cc3cnn(CCO)c3)c2c1)c1c(Cl)cncc1Cl | 4.18 µM (active) | 0.209 µM (active) | 6.62 µM (active) | – | 0.662 µM (active) | 0.0935 µM (active) | 1.32 µM (active) | – | 0.148 µM (active) | 4.18 µM (active) | 0.296 µM (active) | 0.148 µM (active) | 1.18 µM (active) | 0.148 µM (active) | 26.4 µM (active) | 23.5 µM (active) | 1.32 µM (active) | –
6 | C=CC1=C(C(=O)O)N2C(=O)[C@@H](NC(=O)C(=NO)c3csc(N)n3)[C@H]2SC1 | inactive | inactive | inactive | inactive | inactive | inactive | – | – | inactive | 11.8 µM (active) | – | – | inactive | – | – | – | inactive | –
7 | Cc1cnc(NC(=O)Nc2cc(Br)c(C)cc2OC[C@@H]2CNCCO2)cn1 | 13.2 µM (active) | 3.32 µM (active) | 1.48 µM (active) | 0.526 µM (active) | 0.743 µM (active) | 1.66 µM (active) | 4.69 µM (active) | 1.48 µM (active) | 1.87 µM (active) | 10.5 µM (active) | – | 5.26 µM (active) | 14.8 µM (active) | – | – | – | – | –
8 | O=C(Nc1cccc(Nc2ncc(Br)c(NCCc3cnc[nH]3)n2)c1)N1CCCC1 | 14.8 µM (active) | 2.96 µM (active) | – | 1.87 µM (active) | 0.59 µM (active) | 0.372 µM (active) | 2.64 µM (active) | 0.662 µM (active) | 2.96 µM (active) | 3.32 µM (active) | 4.18 µM (active) | 8.33 µM (active) | 18.7 µM (active) | 3.72 µM (active) | 23.5 µM (active) | 16.6 µM (active) | 18.7 µM (active) | –
9 | CCc1c(O)cc(O)c(C(=O)c2ccc(OCCN3CCOCC3)c(OC)c2)c1CC(=O)N(CCOC)CCOC | 1.18 µM (active) | 1.66 µM (active) | 0.469 µM (active) | – | 1.48 µM (active) | 1.18 µM (active) | 1.18 µM (active) | 0.935 µM (active) | 0.833 µM (active) | 1.32 µM (active) | 1.05 µM (active) | 0.935 µM (active) | 1.32 µM (active) | 3.32 µM (active) | 1.32 µM (active) | 1.05 µM (active) | – | –
10 | N#CC(=C(N)Sc1ccc(N)cc1)c1ccccc1C(F)(F)F | 6.62 µM (active) | inactive | 16.6 µM (active) | – | – | 2.96 µM (active) | – | – | 2.96 µM (active) | inactive | inactive | – | inactive | 0.148 µM (active) | 7.43 µM (active) | – | 13.2 µM (active) | –
11 | CC[C@H](CC[C@@H](C)[C@H]1CC[C@H]2[C@@H]3CC=C4C[C@@H](O)CC[C@]4(C)[C@@H]3CC[C@]12C)C(C)C | inactive | inactive | inactive | inactive | inactive | – | – | – | inactive | inactive | inactive | inactive | inactive | – | – | inactive | inactive | 106
